Screens (PubChem)
PI5P4K alpha inh: PI5P4K alpha (human) kinase inhibition; max response, %; 330,000 tested, 1.2% active; P48426; PI5P4Kalpha enzyme, ADP-Glo luminescence, 60 min; stronger effect = lower value; active = max response of -50% or lower; inconclusive = between -30% and -50%; inactive = -30% or higher; note: value at the top dose of about 77 µM; % is set by controls: 0 for no effect and ±100 for the full control effect
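ADP-Glo luminescence end-point after a 60 min room-temperature kinase reaction. PI5P4Kalpha and substrate in HEPES pH 7.4 buffer with EGTA, 0.1% CHAPS and 5% DMSO; ATP at 5 microM final.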
Pol beta inh: DNA polymerase beta (human) inhibition | P06746 | Pol beta primer extension/strand displacement, fluorescence kinetic | Potency, µM (titrated, usually from 114 µM), without a hit: at the highest dose activity change, negative = inhibition, actives largely listed as inhibitors | 340,000 tested, 1.3% active; note: potency is the fitted concentration of half-maximal effect; % is set by controls: 0 for no effect and ±100 for the full control effect
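Reaction started by 50 nM substrate onto compound-treated Pol beta (10 nM, 15 min preincubation, room temperature); plates read at 0 min and 10 min. Normalized concentration-effect data fitted by four-parameter Hill equation.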
FEN1 inh: blocks human flap endonuclease 1; Recombinant FEN1 flap cleavage, fluorescence, 15 min; Potency, µM (top dose mostly 114 µM), for inactives: at the top dose activity change, negative = inhibition, usual class: inhibitors; 390,000 tested, 0.35% active; AID 588795; note: potency is the fitted concentration of half-maximal effect; % is set by controls: 0 for no effect and ±100 for the full control effect; nearly all actives have a fitted effect of over 65% in size
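Steps: FEN1 (10 nM) dispensed; compound added by pin tool; 15 min at room temperature; substrate added to 50 nM final; reads at 0 min and 15 min; data normalized and fitted (four-parameter Hill).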
Pol iota inh: DNA polymerase iota (human) inhibition; Pol iota fluorescent replication assay, 10 min; AID 588590; 390,000 tested, 1% active; Potency, µM (top dose mostly 115 µM), without a hit: at the highest dose activity, negative = inhibition, hits mostly inhibitors; Q9UNA4; note: potency is the fitted concentration of half-maximal effect
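Fluorescent replication assay read twice, at 0 min and 10 min after adding 50 nM (final) substrate. Enzyme (10 nM) and compounds were first incubated 15 min at room temperature; enzyme-free buffer wells were negative controls.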
POLK inh: blocks human DNA polymerase kappa activity; AID 588579; Q9UBT6; Potency, µM (top dose mostly 107 µM), for inactives: at the highest dose activity, negative = inhibition, hits mostly inhibitors; 400,000 tested, 0.53% active; purified Pol kappa, fluorescent DNA synthesis assay, 10 min; note: potency is the fitted concentration of half-maximal effect; % is set by controls: 0 for no effect and ±100 for the full control effect
Target sequence (Q9UBT6 whole entry, looked up): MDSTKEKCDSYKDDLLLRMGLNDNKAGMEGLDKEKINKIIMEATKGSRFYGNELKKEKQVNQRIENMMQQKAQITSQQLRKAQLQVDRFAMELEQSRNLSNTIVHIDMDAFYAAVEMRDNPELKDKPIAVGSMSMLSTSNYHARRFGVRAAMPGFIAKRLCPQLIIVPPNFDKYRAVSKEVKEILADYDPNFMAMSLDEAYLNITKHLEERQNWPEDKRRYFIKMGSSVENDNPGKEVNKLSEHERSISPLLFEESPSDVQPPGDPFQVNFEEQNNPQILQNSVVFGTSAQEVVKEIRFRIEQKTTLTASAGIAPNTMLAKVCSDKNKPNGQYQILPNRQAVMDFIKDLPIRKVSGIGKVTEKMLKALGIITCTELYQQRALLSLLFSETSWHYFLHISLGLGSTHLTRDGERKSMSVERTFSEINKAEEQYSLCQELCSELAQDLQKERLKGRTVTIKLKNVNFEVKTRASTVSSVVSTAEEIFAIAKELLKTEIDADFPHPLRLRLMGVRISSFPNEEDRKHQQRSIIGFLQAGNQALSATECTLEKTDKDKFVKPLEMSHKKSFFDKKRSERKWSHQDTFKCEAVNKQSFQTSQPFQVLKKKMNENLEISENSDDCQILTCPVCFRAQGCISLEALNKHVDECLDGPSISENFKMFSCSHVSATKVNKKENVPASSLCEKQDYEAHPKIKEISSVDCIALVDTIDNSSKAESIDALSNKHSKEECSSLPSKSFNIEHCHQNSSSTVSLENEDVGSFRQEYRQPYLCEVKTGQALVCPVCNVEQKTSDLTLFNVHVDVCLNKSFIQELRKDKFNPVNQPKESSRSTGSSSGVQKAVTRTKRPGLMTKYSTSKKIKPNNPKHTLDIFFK
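Enzyme at 10 nM met test compounds for 15 min at room temperature. Substrate addition (50 nM final) began the reaction, which was monitored by fluorescence at 0 and 10 min.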
Pol eta inh: DNA polymerase eta (human) inhibition; Q9Y253; recombinant Pol eta, fluorescent DNA replication assay; Potency, µM (titrated, usually from 114 µM), for the others: at the top dose activity change, negative = inhibition, most hits filed as inhibitors; 390,000 tested, 1.2% active; note: potency is the fitted concentration of half-maximal effect; % is set by controls: 0 for no effect and ±100 for the full control effect
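Pol eta at 10 nM preincubated with compounds 15 min at room temperature; reaction started with fluorescent substrate (50 nM final) and read kinetically at 0 and 10 min.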
The depositor's hits bear a star; ? = inconclusive; / = not tested or not shown; [ ] = dose if it differs, or a comment. Compounds with a hit are over-represented: about 2.8% of the library has one in this group of screens. Unless noted, calls come from the whole dose curve; as a rule, active = well fitted curve in the direction sought with a large enough effect; inconclusive = small, poorly fitted or top-dose-only effect, or another doubt; inactive = no such curve, though single readings can be large; an effect the other way counts as inactive or inconclusive.

SMILES | PI5P4K alpha inh | Pol beta inh | FEN1 inh | Pol iota inh | POLK inh | Pol eta inh
CN(C)S(=O)(=O)c1ccc2c(c1)N(CC(=O)NCc1ccccc1)C(=O)C1CCCCN21 (stereo unspecified) | / | 22% | -9% | 29% | -5%[60.1 µM] | -22%
CCCNC(=O)COC(=O)/C=C/c1ccco1 | -5 | ? | -16% | -17% | -18% | ?
COC(=O)c1cc2occc2n1CC(=O)Nc1ccc(N(C)C)cc1 | / | 16% | -2% | 16% | 9% | -16%
ON=Cc1ccnc2ccccc12 | 8 | / | / | / | / | 0%
N#CC1=C(N)OC2=C(CC/C2=C\c2ccc(F)cc2)C1c1ccc(F)cc1 (stereo unspecified) | / | -12% | / | / | / | /
COc1ccc2nc(Cl)cc(Cl)c2c1 | 1 | 43% | 15% | 23% | -4% | -19%
COc1ccc(/C=C2\SC(=O)N(CCC(=O)Nc3ccc(S(=O)(=O)Nc4nccs4)cc3)C2=O)cc1 | -22 | 50µM* | 5% | 68% | -5% | -15%
CCCC[C@H](NC(=O)[C@H](CC(C)C)NC(=O)[C@@H](Cc1c[nH]c2ccccc12)NC(=O)[C@H](Cc1ccccc1)NC(=O)[C@@H](Cc1c[nH]c2ccccc12)NC(=O)[C@H](CC(N)=O)NC(=O)[C@@H](Cc1c(Cl)cccc1Cl)NC(=O)[C@@H]1CCCN1C(=O)[C@H](Cc1ccccn1)NC(=O)[C@@H]1CCCN1C(=O)[C@H](N)CCCCNC(=O)c1cccnc1)C(N)=O | / | / | / | / | 0%[60.1 µM] | /
O=C(Nc1ccc(C(=O)OCc2cc(=O)n3c4c(sc3n2)CCCC4)cc1)c1ccc(Cl)cc1 | / | 19% | 0% | 15% | -5%[60.1 µM] | -16%
CCN(CC)c1ccc(/C=C(\C#N)C(N)=O)cc1 | -2 | ? | 3% | 27% | -14% | -4%
CC(C)CCC[C@@H](C)[C@@H]1CC[C@H]2C3=CC=C4CC(O)CC[C@]4(C)[C@H]3CC[C@@]21C (stereo partly specified) | / | / | / | / | -19%[60.1 µM] | /
Oc1ccc(N=Cc2ccc(OCc3ccccc3)cc2)cc1 | ? | 2% | ? | ? | -22% | 22µM*
O=C(COc1ccc(/C=N/NC(=O)c2ccccc2Br)cc1)Nc1ccccc1 | 5 | ? | -1% | 36% | 5% | -12%
Nc1nc2ncc(C(=O)c3cc(Cl)cc(Cl)c3O)cc2s1 | -57* | -12% | -12% | 139% | -17% | -24%
COc1cc2ccc(=O)oc2cc1OCC(O)C(C)(C)O (stereo unspecified) | -5 | 35µM* | 15% | ? | ? | -4%
CC(Cc1ccc(O)c(O)c1)C(C)Cc1ccc(O)c(O)c1 (stereo unspecified) | -82* | / | ? | 45µM* | 10µM* | 28µM*
CC/C(C)=N/Nc1nc2c(c(=O)[nH]c(=O)n2C)n1Cc1ccccc1 | -25 | ? | -24% | 16µM* | -36% | ?
COc1ccc2c(C)cc(SCC(=O)c3ccc4c(c3)OCO4)nc2c1 | / | 50µM* | 8% | -16%[58.9 µM] | -6% | -14%
O=C(CSc1nnc(SCC(=O)c2ccco2)s1)c1ccco1 | -62* | 32µM* | -9% | ? | ? | 16µM*
c1csc(CNc2ncnc3ccc(-c4ccc5c(c4)OCO5)cc23)c1 | / | / | ? | 43% | -12% | -5%
CCNc1ccc(Br)cc(C(=O)/C=C/c2ccccc2Cl)c1=O | / | / | -26% | ? | ? | 79µM*
O=C(NC(CO)(CO)CO)c1coc(=O)c(Br)c1 | / | 39% | -6% | 4% | -7% | -9%
CCCC[n+]1c(/C=C/c2c(OC)cc(OC)cc2OC)ccc2ccccc21 | / | / | 20µM* | ? | -17% | /
O=C(Nc1ncc(Cl)cc1Cl)c1c(F)cccc1Cl | 1 | 5% | 1% | 72% | -12% | -1%
O=C(O)CC1(CC(=O)Nc2ccccc2N2CCOCC2)CCCC1 | -4 | 10µM* | 4% | 28% | -3% | -16%
SMILES | PI5P4K alpha inh | Pol beta inh | FEN1 inh | Pol iota inh | POLK inh | Pol eta inh
CN1CCc2nc3sc(C(=O)Nc4c(F)cccc4F)c(N)c3cc2C1 | / | -3% | ? | 37% | -15% | -28%
c1ccc(Cn2c(SCc3cn4cccnc4n3)nnc2-c2ccco2)cc1 | -1 | 16% | 2% | 5% | -15% | -6%
CSc1nc(NCc2ccco2)c2c3c(sc2n1)CN(C)CC3 | / | 40µM* | / | / | / | /
CCOc1[nH]c(/N=C/c2ccc(OC)cc2)c(C#N)c1C#N | / | / | 79µM* | ? | -22% | /
Nc1ncnc2c(C3OC(CO)C(O)C3O)c[nH]c12 (stereo unspecified) | 14 | / | -3% | 14% | -11% | -20%
O=C1CC(SC(=S)C2CCCC2=O)C(=O)N1 (stereo unspecified) | -80* | / | / | / | / | 7.1µM*
Cc1ccccc1CN1C(=O)c2ccccc2S(=O)(=O)c2ccc(C(=O)OCC3CCCO3)cc21 (stereo unspecified) | / | 11% | -5% | 17% | 7% | -10%
CCOc1ccc(NS(=O)(=O)c2cc(C(=O)N(CC)CC(=O)NCc3cccs3)ccc2C)cc1 | -2 | / | 3% | -8% | -9% | -14%
Cc1ccc(NC(=O)CN2C(=O)N/C(=C\c3ccco3)C2=O)cc1 | / | / | 11% | ? | -15% | -7%
COc1ccccc1NC(=O)Nc1ccnn1C1CCN(C(=O)c2cscn2)CC1 | -3 | 28% | 45µM* | 32µM* | 40µM* | -9%
CCCOc1cccc(C(=O)Nc2ccc(-c3nc4ccccc4s3)c(Cl)c2)c1 | / | 1% | ? | -5% | -13% | -28%
Cc1ccc(NC(=O)/C=C\C(=O)O)c([N+](=O)[O-])c1 | -6 | 4% | -2% | -24% | -11% | -7%
N#CC1=C(N)SC(N)=C(C#N)C1Cc1ccccc1 | -52* | 4% | -21% | -10% | -14% | -17%
COc1ccccc1Oc1nc2c(c(=O)n(Cc3ccccc3F)c(=O)n2C)n1C | 2 | 18µM* | -3% | -1% | 9% | -10%
COC(=O)[C@]1(C)N[C@H](c2ccc(SC3CCCCC3)c(OC)c2)[C@@H]2C(=O)N(C)C(=O)[C@@H]21 | -3 | / | 14% | 19% | -4% | -23%
O=C(CSc1cn(CCNC(=O)c2ccccc2F)c2ccccc12)Nc1ccc(F)cc1 | / | 1% | 21% | 13% | -1% | -17%
O=C(COc1ccc(S(=O)(=O)N2CCOCC2)cc1)NCCc1ccc(Cl)cc1 | 4 | / | / | / | / | -3%
CCOC(=O)c1cc2c(=O)n3ccccc3nc2n(Cc2ccco2)c1=NC(=O)c1cccc(C)c1 | / | -13% | 0% | ? | -27% | -3%
O=C(CSc1ncccc1-c1nc2ccccc2[nH]1)NCc1ccco1 | / | 32µM* | ? | ? | 50µM* | 25µM*
O=C(O)CSc1ncnc2nc[nH]c12 | ? | 12% | -1% | 8% | 5% | 0%
S=c1[nH]nc2ccccn12 | -85* | / | ? | -17% | 1% | 3%
CCOc1ccccc1-c1nc(-c2ccc(NC(=O)Cc3ccc(OC)cc3)cc2)no1 | 5 | 32µM* | 2% | ? | -21% | ?
